# Experimental data as given in PubChem BioAssay (NCATS).
# Records with an inconclusive call do not appear. Where a call stands in place of a potency, no number is given. Activity calls are given as the source filed them. Unless noted, calls follow the shape of the dose curve; as a rule, active = well fitted curve in the direction sought with a large enough effect in the repeat runs; inconclusive = weak or mixed curves; inactive = no such curve, though single readings can be large; an effect the other way counts as inactive or inconclusive.
# Experiments:
# [1] = biological target: Cytochrome P450 2D6 (Homo sapiens) (UniProt P10635); test: Cytochrome P450 family 2 subfamily D member 6 (CYP2D6) small molecule antagonists: luciferase biochemical (cell-free) qHTS assay (AID 1645840); also: nearly all actives have a fitted effect of over 55% in size; also: potency is read from the fitted curve at half-maximal effect
# Chain of Cytochrome P450 2D6 (Homo sapiens) (P10635 whole entry, looked up): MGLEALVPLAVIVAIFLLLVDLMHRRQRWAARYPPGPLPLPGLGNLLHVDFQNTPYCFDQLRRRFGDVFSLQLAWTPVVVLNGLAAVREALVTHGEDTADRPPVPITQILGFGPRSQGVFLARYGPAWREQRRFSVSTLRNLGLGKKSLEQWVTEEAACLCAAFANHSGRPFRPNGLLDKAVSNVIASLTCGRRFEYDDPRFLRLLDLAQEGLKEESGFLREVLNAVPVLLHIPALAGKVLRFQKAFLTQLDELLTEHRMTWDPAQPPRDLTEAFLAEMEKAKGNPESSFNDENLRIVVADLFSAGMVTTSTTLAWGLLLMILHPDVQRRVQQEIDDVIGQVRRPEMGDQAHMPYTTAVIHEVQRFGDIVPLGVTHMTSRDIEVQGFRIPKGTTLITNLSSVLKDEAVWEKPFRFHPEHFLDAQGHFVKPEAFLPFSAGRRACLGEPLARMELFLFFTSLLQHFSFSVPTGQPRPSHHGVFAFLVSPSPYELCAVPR
# Outline: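 P450-Glo CYP2D6 system: proluciferin substrate converted by enzyme to luciferin, read by luminescence proportional to activity. Enzyme-substrate mix with compound 10 min at room temperature, then NADPH regeneration 1 h before detection reagent.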
# [2] = biological target: Cytochrome P450 3A4 (Homo sapiens) (UniProt P08684); test: Cytochrome P450 family 3 subfamily A member 4 (CYP3A4) small molecule antagonists: luciferase qHTS assay (AID 1645841); also: nearly all actives have a fitted effect of over 45% in size
# Chain of Cytochrome P450 3A4 (Homo sapiens) (P08684 whole entry, looked up): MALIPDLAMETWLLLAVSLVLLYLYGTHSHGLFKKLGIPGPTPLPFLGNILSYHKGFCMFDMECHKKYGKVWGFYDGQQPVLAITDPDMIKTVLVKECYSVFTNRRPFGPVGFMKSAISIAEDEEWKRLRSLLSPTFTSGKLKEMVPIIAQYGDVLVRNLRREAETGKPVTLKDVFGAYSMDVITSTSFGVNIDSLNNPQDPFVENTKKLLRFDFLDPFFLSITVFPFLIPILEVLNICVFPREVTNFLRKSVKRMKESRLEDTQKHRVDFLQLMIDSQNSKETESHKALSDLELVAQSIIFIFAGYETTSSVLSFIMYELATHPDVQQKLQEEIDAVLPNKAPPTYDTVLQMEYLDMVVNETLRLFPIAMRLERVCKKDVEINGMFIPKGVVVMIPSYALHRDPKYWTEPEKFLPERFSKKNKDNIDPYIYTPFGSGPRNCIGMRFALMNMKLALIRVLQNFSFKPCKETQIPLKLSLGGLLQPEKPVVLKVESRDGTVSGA
# Outline: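 Luminescent CYP3A4 activity readout: compounds plus enzyme-substrate mix 10 min at room temperature, reaction started with NADPH regenerating system for 1 h, stopped with detection reagent, read after 20 min. Ketoconazole served as control.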
# [3] = biological target: Cytochrome P450 2C9 (Homo sapiens) (UniProt P11712); test: Cytochrome P450 family 2 subfamily C member 9 (CYP2C9) small molecule antagonists: luciferase biochemical (cell-free) qHTS assay (AID 1645842); also: nearly all actives have a fitted effect of over 55% in size; also: potency is read from the fitted curve at half-maximal effect
# Chain of Cytochrome P450 2C9 (Homo sapiens) (P11712 whole entry, looked up): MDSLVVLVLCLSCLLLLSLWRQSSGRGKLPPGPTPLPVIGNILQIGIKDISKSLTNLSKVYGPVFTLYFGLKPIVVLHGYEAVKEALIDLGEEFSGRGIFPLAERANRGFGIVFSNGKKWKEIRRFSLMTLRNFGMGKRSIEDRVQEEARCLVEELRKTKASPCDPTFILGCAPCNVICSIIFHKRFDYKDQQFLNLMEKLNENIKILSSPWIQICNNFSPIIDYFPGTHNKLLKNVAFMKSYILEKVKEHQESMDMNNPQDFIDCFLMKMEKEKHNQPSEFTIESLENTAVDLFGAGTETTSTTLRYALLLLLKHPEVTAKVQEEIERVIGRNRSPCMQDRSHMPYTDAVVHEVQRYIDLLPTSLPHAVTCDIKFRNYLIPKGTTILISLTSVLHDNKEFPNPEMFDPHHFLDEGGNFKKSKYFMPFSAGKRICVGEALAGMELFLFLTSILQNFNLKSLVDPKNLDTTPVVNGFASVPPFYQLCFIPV
# Outline: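 P450-Glo CYP2C9 system: proluciferin substrate with enzyme in mix containing 0.4% BSA, 10 min at room temperature, then NADPH regeneration solution added and incubated 1 h at 37C. Detection reagent stopped reaction; luminescence read after 20 min as RLU.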
# [4] = Primary qHTS to identify inhibitors of SARS-CoV-2 cell entry (AID 1645846; calls by dose curve; also: nearly all actives have a fitted effect of over 45% in size; also: potency is read from the fitted curve at half-maximal effect); settings: activity change, negative = inhibition: at 57.1 µM (top of the series) unless noted
# Outline: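 Inhibition of spike-mediated entry was scored in human ACE2-transfected Expi293F cells. Particles were MLV-pseudotyped with Wuhan-Hu-1 S carrying a 19-aa C-terminal deletion; signal was luciferase after two days, scaled between spike PP and fusion-protein-free PP.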
# [5] = Primary qHTS for inhibitors of nuclear receptor binding SET domain protein 2 (NSD2) in an isogenic RCH-ACV NSD2 p.E1099K mutant (9B) (AID 1645876; active = well fitted curve in the direction sought with a large enough effect; an effect the other way counts as inactive or inconclusive; also: nearly all actives have a fitted effect of over 70% in size; also: potency is read from the fitted curve at half-maximal effect)
# [6] = Primary qHTS for inhibitors of nuclear receptor binding SET domain protein 2 (NSD2) in an RCH-ACV wild type WT cells (2C) (AID 1645877; active = well fitted curve in the direction sought with a large enough effect; an effect the other way counts as inactive or inconclusive; also: nearly all actives have a fitted effect of over 70% in size; also: potency is read from the fitted curve at half-maximal effect)
# [7] = Cytotoxicity counterscreen for inhibitors of SARS-CoV-2 cell entry (AID 1645845; calls by dose curve; also: nearly all actives have a fitted effect of over 50% in size)
# Outline: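 ATP-content luminescence (ATPLite 1step, 15 min RT) read after 48 h compound exposure of Expi293F cells stably expressing human ACE2; normalized to cells-only wells and media-only wells.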
# [8] = biological target: N-terminal Xaa-Pro-Lys N-methyltransferase 1 (Homo sapiens) (UniProt Q9BV86); test: Confirmatory qHTS for Inhibitors of N-terminal methyltransferase 1 (NTMT1): MTaseGlo Assay (AID 1645874; active = well fitted curve in the direction sought with a large enough effect; an effect the other way counts as inactive or inconclusive; also: nearly all actives have a fitted effect of over 65% in size; also: potency is read from the fitted curve at half-maximal effect;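 as to activity change, negative = inhibition: luminescence from SAH made as NTMT1 methylates SPKRIA peptide using SAM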)
# Chain of N-terminal Xaa-Pro-Lys N-methyltransferase 1 (Homo sapiens) (Q9BV86 whole entry, looked up): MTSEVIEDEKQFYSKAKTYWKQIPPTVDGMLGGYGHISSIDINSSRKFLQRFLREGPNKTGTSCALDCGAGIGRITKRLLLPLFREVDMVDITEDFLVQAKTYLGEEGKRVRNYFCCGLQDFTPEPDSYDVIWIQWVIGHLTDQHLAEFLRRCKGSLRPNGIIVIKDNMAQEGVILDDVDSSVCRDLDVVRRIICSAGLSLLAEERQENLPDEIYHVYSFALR
# Outline: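 SPKRIA peptide at 1 uM was methylated by 125 nM NTMT1 using 100 uM SAM over 30 min at room temperature, following a 15 min compound preincubation. Product SAH was detected luminescently.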
# Papain (Carica papaya) = Papain (Carica papaya) (UniProt P00784); test: Primary qHTS assay for inhibitors of the protease papain (AID 1645873; active = well fitted curve in the direction sought with a large enough effect; an effect the other way counts as inactive or inconclusive;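 also: papain turnover of Z-FR-AMC read as the AMC fluorescence gain over 10 min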)
# Chain of Papain (Carica papaya) (P00784 whole entry, looked up): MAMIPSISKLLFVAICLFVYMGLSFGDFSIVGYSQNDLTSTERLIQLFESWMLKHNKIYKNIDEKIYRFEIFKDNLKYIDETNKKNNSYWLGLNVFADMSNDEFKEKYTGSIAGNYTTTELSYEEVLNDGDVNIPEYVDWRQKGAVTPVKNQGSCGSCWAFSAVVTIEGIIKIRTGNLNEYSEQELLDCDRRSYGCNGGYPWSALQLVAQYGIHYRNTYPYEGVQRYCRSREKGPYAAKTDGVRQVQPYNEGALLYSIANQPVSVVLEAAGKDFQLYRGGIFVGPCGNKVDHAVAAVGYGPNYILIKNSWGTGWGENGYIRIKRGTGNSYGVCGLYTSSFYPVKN
# [9] = VSVG counterscreen qHTS to identify inhibitors of SARS-CoV-2 cell entry (AID 1645847; calls by dose curve; also: nearly all actives have a fitted effect of over 65% in size)
# Outline: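 Luminescence from a luciferase reporter, normalised to bald particle and VSV-G pseudotyped particle wells, is the read-out. Cells are HEK293 expressing human ACE2, exposed to compound 1 h before a 48 h particle infection at 37 °C.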
compound,measurement,setting,value
NC(=O)OCCCc1ccccc1,Potency,[1],inactive
same,Potency,[2],inactive
same,Potency,[3],inactive
same,Potency,[4],inactive
same,Potency,[5],inactive
same,Potency,[6],inactive
Oc1ccc([C@H]2CNCc3c2ccc(O)c3O)cc1O,Potency,[1],inactive
same,Potency,[3],8.71 µM (active)
same,Potency,[7],inactive
same,"activity change, negative = inhibition",[4],1.13%
same,Potency,[8],18.3 µM (active)
CC(CC(C(N)=O)(c1ccccc1)c1ccccc1)N(C)C (stereo not drawn),Potency,[1],7.76 µM (active)
same,Potency,[3],inactive
same,Potency,[7],inactive
same,Potency,[5],inactive
same,Potency,[6],inactive
O=c1n(Cl)c(=O)n(Cl)c(=O)n1Cl,Potency,[1],inactive
same,Potency,[3],inactive
same,Potency,[7],inactive
same,"activity change, negative = inhibition",[4],1.05%
same,Potency,[5],inactive
same,Potency,[6],inactive
Cc1nnc2n1-c1sc(CCc3ccc(CC(C)C)cc3)cc1C(c1ccccc1Cl)=NC2C (stereo not drawn),Potency,[1],27.5 µM (active)
same,Potency,[3],15.5 µM (active)
same,Potency,[4],22.4 µM (active)
same,Potency,[5],7.5 µM (active)
same,Potency,[6],8.41 µM (active)
CN(C)CCc1c[nH]c2cccc(O)c12,Potency,[1],12.5 µM (active)
same,Potency,[3],inactive
same,Potency,[8],inactive
CCOC(=O)c1cncn1C(C)c1ccccc1 (stereo not drawn),Potency,[1],inactive
same,Potency,[3],11 µM (active)
same,Potency,[7],inactive
same,Potency,[4],inactive
same,Potency,[5],inactive
same,Potency,[6],inactive
COP(=O)(OC)OC=C(Cl)Cl,Potency,[1],inactive
same,Potency,[3],inactive
same,Potency,[7],inactive
same,"activity change, negative = inhibition",[4],-2.57%
same,Potency,[5],inactive
same,Potency,[6],inactive
CC(C)=CCN1CC[C@@]2(C)c3cc(O)ccc3C[C@@H]1[C@@H]2C,Potency,[1],0.176 µM (active)
same,Potency,[3],inactive
same,Potency,[5],18.9 µM (active)
same,Potency,[6],11.9 µM (active)
C[N+]1(C)[C@@H]2CC[C@H]1CC(OC(=O)C(CO)c1ccccc1)C2 (stereo partly drawn),Potency,[1],inactive
same,Potency,[3],inactive
same,Potency,[7],inactive
same,Potency,[4],inactive
same,Potency,[5],inactive
same,Potency,[6],inactive
CCCCCCCCC(=O)NCc1ccc(O)c(OC)c1,Potency,[1],13.8 µM (active)
same,Potency,[3],0.692 µM (active)
same,Potency,[7],inactive
same,"activity change, negative = inhibition",[4],4.35%
same,Potency,[5],inactive
same,Potency,[6],inactive
CC[C@]1(O)CC[C@H]2[C@@H]3CCC4=CCCC[C@@H]4[C@H]3CC[C@@]21C,Potency,[1],17.4 µM (active)
same,Potency,[3],inactive
same,Potency,[7],inactive
same,Potency,[8],14.1 µM (active)
same,Potency,[5],9.44 µM (active)
same,Potency,[6],7.5 µM (active)
O=C(O)c1nn(Cc2ccc(Cl)cc2Cl)c2ccccc12,Potency,[1],inactive
same,Potency,[3],inactive
same,Potency,[7],inactive
same,"activity change, negative = inhibition",[4],-33.8%
same,Potency,[5],inactive
same,Potency,[6],inactive
COc1cc(C[C@@H](C)N)c(OC)cc1C,Potency,[1],38.1 µM (active)
same,Potency,[3],inactive
same,Potency,[5],inactive
Nc1ccc(N)cc1,Potency,[1],3.09 µM (active)
same,Potency,[3],15.5 µM (active)
same,Potency,[5],inactive
CCOC(=O)c1ncn2c1CN(C)C(=O)c1c(I)cccc1-2,Potency,[1],inactive
same,Potency,[3],inactive
same,Potency,[7],inactive
same,Potency,[5],inactive
same,Potency,[6],inactive
C=CCOC(Cn1ccnc1)c1ccc(Cl)cc1Cl (stereo not drawn),Potency,[1],2.88 µM (active)
same,Potency,[3],0.683 µM (active)
same,Potency,[7],inactive
same,Potency,[5],23.7 µM (active)
CN(C)C(=O)Oc1cc(OC(=O)N(C)C)cc(C(O)CNC(C)(C)C)c1 (stereo not drawn),Potency,[1],8.71 µM (active)
same,Potency,[3],inactive
same,Potency,[7],inactive
same,Potency,[4],inactive
same,Potency,[5],inactive
same,Potency,[6],inactive
NCc1cccnc1,Potency,[1],inactive
same,Potency,[3],inactive
same,Potency,[5],inactive
same,Potency,[6],inactive
C[C@]12CC[C@H]3[C@@H](CC=C4C[C@@H](O)CC[C@@]43C)[C@@H]1CC[C@@H]2O,Potency,[1],inactive
same,Potency,[3],inactive
same,Potency,[5],inactive
same,Potency,[6],inactive
CN1[C@@H]2CC[C@H]1CC(OC(=O)c1cc(Cl)cc(Cl)c1)C2 (stereo partly drawn),Potency,[1],0.0436 µM (active)
same,Potency,[3],inactive
same,Potency,[5],inactive
CC(C)C(Br)C(=O)NC(N)=O (stereo not drawn),Potency,[1],inactive
same,Potency,[3],inactive
same,Potency,[7],inactive
same,"activity change, negative = inhibition",[4],4.07%
same,Potency,[5],inactive
same,Potency,[6],inactive
CCC1(c2cccc(O)c2)CCCCN(C)C1 (stereo not drawn),Potency,[1],13.8 µM (active)
same,Potency,[3],inactive
same,Potency,[7],inactive
same,Potency,[4],inactive
same,Potency,[5],inactive
same,Potency,[6],inactive
COC(=O)C1=CCCN(C)C1,Potency,[1],inactive
same,Potency,[3],inactive
same,outcome,Papain (Carica papaya),inactive
same,Potency,[5],inactive
same,Potency,[6],inactive
Clc1ccc(C(OCCN2CCCCC2)c2ccccc2)cc1 (stereo not drawn),Potency,[1],0.049 µM (active)
same,Potency,[3],inactive
same,Potency,[7],inactive
same,Potency,[9],inactive
same,Potency,[5],26.6 µM (active)
same,Potency,[6],26.6 µM (active)
C[C@@H]1CN(C2CCC(C#N)(c3ccc(F)cc3)CC2)CC[C@]1(C(=O)O)c1ccccc1 (stereo partly drawn),Potency,[1],0.049 µM (active)
same,Potency,[3],inactive
same,Potency,[7],inactive
same,"activity change, negative = inhibition",[4],-31.8%
same,Potency,[5],inactive
same,Potency,[6],inactive
CC(CC(C#N)(c1ccccc1)c1ccccc1)N(C)C (stereo not drawn),Potency,[1],5.61 µM (active)
same,Potency,[3],inactive
same,Potency,[5],17.2 µM (active)
CC(C)(O)C(Cl)(Cl)Cl,Potency,[1],inactive
same,Potency,[3],inactive
same,Potency,[7],inactive
same,Potency,[5],inactive
same,Potency,[6],inactive
c1ccc2nc(N3CCNCC3)ccc2c1,Potency,[1],inactive
same,Potency,[3],inactive
same,Potency,[5],inactive
same,Potency,[6],inactive
N#Cc1nn(-c2c(Cl)cc(C(F)(F)F)cc2Cl)c(N)c1S(=O)C(F)(F)F (stereo not drawn),Potency,[1],3.89 µM (active)
same,Potency,[3],3.89 µM (active)
same,Potency,[7],inactive
same,Potency,[6],21.1 µM (active)
O=C(O)Cc1ccccc1,Potency,[1],15.5 µM (active)
same,Potency,[3],inactive
same,Potency,[7],inactive
same,Potency,[4],inactive
same,Potency,[5],inactive
same,Potency,[6],inactive
